From publication PMC7862700, “An all-to-all approach to the identification of sequence-specific readers for epigenetic DNA modifications on cytosine”

Assays:
Test in all cases: DAPPL (digital affinity profiling via proximity ligation, sequencing); 10 mM Tris-HCl pH 7.5, 50 mM NaCl, 1 mM DTT, 4% glycerol, room temperature, 30 min; GST-TFs on glutathione beads, 16-mer random dsDNA library, 0.1% formaldehyde crosslink after washing; high values mean tight binding
FLI1 = biological target: T1, FLI1 (Homo sapiens, UniProt Q01543 1-452); details: protein: recombinant; tags: N-terminal GST; dsDNA, one strand shown
T1 sequence: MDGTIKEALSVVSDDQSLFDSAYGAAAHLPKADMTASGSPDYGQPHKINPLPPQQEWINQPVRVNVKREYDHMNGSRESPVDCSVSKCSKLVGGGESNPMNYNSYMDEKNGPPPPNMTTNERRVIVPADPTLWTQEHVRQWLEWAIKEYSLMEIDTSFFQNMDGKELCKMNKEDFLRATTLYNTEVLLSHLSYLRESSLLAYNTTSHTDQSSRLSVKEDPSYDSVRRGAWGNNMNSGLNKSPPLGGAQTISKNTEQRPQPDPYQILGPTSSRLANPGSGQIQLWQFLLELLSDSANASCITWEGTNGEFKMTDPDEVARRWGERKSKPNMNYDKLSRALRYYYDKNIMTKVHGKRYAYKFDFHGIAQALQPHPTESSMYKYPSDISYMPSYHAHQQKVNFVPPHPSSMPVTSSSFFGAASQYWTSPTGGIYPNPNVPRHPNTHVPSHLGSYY
Summary of the method: (§1)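 Human transcription factors fused to GST were expressed in yeast, captured on glutathione beads, given DNA barcodes and pooled with a GST-only negative control. Pools were incubated with 200 nmole of a 16-mer random double-stranded DNA library in Tris/NaCl/DTT/glycerol buffer at room temperature for 30 min. They were then washed, crosslinked with 0.1% formaldehyde, proximity-ligated (BsaI/T4 ligase, 1 h, 37 °C), PCR-amplified and sequenced on an Illumina NextSeq500. Binding signal is each 6-mer's read frequency for a factor divided by its frequency for the GST control.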

ELK1 = biological target: T2, ELK1 (Homo sapiens, UniProt P19419 1-428); details: protein: recombinant; tags: N-terminal GST; dsDNA, one strand shown
T2 sequence: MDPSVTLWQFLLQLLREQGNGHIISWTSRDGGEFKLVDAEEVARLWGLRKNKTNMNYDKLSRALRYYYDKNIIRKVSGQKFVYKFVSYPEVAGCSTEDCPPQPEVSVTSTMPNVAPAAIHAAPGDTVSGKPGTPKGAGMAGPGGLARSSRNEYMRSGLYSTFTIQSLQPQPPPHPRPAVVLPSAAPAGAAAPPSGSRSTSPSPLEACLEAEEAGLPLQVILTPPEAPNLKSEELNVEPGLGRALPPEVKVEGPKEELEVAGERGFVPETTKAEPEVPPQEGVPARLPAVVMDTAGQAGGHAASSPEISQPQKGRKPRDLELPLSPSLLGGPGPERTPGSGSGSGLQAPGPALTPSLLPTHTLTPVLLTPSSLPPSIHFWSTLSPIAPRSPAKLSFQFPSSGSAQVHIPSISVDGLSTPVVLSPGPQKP
Summary of the method: as §1

GABPA = biological target: T3, GABPA (Homo sapiens, UniProt Q06546 1-454); details: protein: recombinant; tags: N-terminal GST; dsDNA, one strand shown
T3 sequence: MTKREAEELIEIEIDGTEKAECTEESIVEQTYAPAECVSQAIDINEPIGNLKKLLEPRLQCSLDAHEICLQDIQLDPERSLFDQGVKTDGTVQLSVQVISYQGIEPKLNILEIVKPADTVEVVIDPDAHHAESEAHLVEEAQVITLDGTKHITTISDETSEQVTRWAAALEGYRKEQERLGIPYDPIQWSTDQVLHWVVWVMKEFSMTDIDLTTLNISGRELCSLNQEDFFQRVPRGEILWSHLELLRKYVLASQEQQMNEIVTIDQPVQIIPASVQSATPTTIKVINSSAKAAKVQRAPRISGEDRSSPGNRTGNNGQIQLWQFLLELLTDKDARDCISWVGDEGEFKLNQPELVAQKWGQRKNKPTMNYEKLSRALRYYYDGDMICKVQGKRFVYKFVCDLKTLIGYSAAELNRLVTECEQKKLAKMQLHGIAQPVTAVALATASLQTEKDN
Summary of the method: as §1

ERG = biological target: T4, ERG (Homo sapiens, UniProt P11308 1-479); details: protein: recombinant; tags: N-terminal GST; dsDNA, one strand shown
T4 sequence: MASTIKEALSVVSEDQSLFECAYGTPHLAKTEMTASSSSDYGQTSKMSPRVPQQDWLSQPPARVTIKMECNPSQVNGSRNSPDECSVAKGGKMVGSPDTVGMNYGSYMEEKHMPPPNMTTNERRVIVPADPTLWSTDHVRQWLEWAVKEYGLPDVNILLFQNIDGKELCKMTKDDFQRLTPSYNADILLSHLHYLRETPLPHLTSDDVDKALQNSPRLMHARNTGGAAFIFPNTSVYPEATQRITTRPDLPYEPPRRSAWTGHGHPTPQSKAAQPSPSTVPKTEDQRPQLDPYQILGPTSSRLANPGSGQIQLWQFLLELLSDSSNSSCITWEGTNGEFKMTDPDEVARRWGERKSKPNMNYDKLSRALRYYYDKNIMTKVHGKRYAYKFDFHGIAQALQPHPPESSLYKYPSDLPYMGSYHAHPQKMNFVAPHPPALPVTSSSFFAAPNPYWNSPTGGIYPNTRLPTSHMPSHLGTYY
Summary of the method: as §1

ELF1 = ELF1 (Homo sapiens, UniProt P32519 1-619); details: protein: recombinant; tags: N-terminal GST; dsDNA, one strand shown
Sequence of ELF1 (P32519 whole entry): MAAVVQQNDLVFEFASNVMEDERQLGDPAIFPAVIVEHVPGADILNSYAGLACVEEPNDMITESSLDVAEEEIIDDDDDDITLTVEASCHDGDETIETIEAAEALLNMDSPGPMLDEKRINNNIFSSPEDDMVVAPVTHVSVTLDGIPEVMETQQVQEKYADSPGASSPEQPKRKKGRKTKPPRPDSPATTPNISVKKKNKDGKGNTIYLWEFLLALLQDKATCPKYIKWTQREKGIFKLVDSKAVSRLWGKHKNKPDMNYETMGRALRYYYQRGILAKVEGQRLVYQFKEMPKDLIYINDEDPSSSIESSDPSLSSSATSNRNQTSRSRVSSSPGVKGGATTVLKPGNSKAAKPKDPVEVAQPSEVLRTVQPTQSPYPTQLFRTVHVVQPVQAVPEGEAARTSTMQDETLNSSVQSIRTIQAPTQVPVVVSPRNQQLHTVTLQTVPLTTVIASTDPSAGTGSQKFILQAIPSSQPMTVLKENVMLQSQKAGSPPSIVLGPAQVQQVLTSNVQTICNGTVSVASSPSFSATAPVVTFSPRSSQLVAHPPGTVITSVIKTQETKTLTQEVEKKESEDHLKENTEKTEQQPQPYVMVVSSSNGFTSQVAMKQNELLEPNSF
Summary of the method: as §1

EHF = biological target: T5, EHF (Homo sapiens, UniProt Q9NZC4 1-300); details: protein: recombinant; tags: N-terminal GST; dsDNA, one strand shown
T5 sequence: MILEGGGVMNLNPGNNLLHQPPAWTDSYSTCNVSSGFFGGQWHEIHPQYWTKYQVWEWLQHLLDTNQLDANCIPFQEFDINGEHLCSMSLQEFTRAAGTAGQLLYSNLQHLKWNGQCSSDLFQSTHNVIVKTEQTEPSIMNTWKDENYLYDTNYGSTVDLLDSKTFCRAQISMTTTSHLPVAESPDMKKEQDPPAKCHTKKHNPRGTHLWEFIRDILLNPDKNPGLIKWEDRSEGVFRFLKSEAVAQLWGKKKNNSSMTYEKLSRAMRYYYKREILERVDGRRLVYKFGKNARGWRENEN
Summary of the method: as §1

SPI1 = SPI1 (Homo sapiens, UniProt P17947 1-270); details: protein: recombinant; tags: N-terminal GST; dsDNA, one strand shown
Summary of the method: as §1

SPIB = SPIB (Homo sapiens, UniProt Q01892 1-262); details: protein: recombinant; tags: N-terminal GST; dsDNA, one strand shown
Sequence of SPIB (Q01892 whole entry): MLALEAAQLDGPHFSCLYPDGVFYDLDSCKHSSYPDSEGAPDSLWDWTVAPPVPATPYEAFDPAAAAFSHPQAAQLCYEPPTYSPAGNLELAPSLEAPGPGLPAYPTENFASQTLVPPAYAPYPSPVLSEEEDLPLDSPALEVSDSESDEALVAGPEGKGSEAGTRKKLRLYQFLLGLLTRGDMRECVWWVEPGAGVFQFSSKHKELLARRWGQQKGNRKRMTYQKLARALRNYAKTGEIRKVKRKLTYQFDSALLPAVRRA
Summary of the method: as §1

ELK3 = biological target: T6, ELK3 (Homo sapiens, UniProt P41970 1-407); details: protein: recombinant; tags: N-terminal GST; dsDNA, one strand shown
T6 sequence: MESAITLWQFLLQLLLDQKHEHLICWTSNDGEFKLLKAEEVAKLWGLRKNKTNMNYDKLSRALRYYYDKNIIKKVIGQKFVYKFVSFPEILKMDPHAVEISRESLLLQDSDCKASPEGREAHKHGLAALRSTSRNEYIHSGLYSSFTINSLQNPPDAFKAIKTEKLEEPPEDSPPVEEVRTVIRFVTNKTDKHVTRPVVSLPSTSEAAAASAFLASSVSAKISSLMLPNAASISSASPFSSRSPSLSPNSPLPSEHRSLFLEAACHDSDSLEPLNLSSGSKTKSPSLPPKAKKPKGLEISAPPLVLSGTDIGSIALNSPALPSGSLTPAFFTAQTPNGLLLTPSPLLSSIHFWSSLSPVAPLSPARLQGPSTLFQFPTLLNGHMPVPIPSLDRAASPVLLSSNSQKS
Summary of the method: as §1

FEV = biological target: T7, FEV (Homo sapiens, UniProt Q99581 1-238); details: protein: recombinant; tags: N-terminal GST; dsDNA, one strand shown
T7 sequence: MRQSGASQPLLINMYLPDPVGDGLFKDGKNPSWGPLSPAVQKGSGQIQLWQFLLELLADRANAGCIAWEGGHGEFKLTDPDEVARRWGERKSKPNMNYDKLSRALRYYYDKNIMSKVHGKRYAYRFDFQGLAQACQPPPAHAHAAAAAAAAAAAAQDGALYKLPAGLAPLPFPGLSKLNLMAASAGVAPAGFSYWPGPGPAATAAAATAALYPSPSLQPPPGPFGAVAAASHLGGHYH
Summary of the method: as §1

ETV5 = ETV5 (Homo sapiens, UniProt P41161 1-510); details: protein: recombinant; tags: N-terminal GST; dsDNA, one strand shown
Sequence of ETV5 (P41161 whole entry): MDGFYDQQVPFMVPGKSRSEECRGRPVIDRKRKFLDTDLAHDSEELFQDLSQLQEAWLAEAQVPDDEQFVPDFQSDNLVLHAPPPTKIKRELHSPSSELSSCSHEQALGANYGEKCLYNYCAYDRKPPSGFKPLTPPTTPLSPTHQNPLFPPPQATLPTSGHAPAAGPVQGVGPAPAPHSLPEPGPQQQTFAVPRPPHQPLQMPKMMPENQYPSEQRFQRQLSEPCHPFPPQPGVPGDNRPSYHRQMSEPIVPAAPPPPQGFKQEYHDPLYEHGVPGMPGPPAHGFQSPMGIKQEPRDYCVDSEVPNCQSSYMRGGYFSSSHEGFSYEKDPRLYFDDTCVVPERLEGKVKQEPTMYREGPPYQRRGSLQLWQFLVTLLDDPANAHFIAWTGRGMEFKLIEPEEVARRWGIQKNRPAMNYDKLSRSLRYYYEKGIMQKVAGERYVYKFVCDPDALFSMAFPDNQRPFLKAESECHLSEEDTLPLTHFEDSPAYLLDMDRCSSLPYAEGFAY
Summary of the method: as §1

HSF1 = HSF1 (Homo sapiens, UniProt Q00613 1-529); details: protein: recombinant; tags: N-terminal GST; chain copies: 3; dsDNA, one strand shown
Sequence of HSF1 (Q00613 whole entry): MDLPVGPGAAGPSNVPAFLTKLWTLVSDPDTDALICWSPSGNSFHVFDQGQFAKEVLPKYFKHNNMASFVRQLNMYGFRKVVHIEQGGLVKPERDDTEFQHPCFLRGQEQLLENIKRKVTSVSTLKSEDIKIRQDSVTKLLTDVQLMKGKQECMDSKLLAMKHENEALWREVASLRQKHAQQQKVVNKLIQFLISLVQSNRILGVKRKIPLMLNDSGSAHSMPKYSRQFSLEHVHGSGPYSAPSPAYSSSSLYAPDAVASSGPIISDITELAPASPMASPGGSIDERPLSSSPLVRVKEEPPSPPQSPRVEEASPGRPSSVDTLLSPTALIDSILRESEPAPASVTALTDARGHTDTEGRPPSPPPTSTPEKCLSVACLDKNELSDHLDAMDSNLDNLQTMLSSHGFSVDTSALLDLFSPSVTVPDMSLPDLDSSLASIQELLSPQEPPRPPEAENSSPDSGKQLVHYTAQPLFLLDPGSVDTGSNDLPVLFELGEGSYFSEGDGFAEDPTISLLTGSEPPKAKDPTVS
Summary of the method: as §1

SPIC = biological target: T8, SPIC (Homo sapiens, UniProt Q8N5J4 1-248); details: protein: recombinant; tags: N-terminal GST; dsDNA, one strand shown
T8 sequence: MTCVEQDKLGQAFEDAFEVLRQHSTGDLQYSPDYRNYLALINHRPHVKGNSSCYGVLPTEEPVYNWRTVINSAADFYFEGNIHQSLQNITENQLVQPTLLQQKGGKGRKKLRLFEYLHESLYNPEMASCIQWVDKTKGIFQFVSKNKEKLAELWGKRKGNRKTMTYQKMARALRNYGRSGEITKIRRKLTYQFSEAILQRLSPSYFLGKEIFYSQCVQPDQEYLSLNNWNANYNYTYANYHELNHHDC
Summary of the method: as §1

ELF4 = ELF4 (Homo sapiens, UniProt Q99607 1-663); details: protein: recombinant; tags: N-terminal GST; dsDNA, one strand shown
Sequence of ELF4 (Q99607 whole entry): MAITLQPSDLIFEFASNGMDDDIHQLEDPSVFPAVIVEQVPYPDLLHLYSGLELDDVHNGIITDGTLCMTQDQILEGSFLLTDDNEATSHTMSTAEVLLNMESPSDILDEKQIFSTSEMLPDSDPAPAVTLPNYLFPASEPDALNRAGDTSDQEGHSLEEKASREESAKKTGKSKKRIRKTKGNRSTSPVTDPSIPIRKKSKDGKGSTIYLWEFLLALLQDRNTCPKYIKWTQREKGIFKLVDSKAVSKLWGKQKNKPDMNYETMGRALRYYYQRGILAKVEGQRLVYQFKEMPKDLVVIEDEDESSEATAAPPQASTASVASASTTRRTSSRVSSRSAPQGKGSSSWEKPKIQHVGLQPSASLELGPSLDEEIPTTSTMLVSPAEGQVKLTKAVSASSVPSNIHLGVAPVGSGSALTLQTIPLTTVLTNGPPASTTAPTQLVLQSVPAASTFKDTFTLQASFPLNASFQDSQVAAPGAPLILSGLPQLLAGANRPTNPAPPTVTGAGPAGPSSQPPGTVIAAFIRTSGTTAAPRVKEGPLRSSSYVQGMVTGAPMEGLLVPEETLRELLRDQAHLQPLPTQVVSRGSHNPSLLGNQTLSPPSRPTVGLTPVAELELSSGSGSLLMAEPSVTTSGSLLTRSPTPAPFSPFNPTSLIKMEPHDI
Summary of the method: as §1

ELK4 = biological target: T9, ELK4 (Homo sapiens, UniProt P28324-2 1-405); details: protein: recombinant; tags: N-terminal GST; dsDNA, one strand shown
T9 sequence: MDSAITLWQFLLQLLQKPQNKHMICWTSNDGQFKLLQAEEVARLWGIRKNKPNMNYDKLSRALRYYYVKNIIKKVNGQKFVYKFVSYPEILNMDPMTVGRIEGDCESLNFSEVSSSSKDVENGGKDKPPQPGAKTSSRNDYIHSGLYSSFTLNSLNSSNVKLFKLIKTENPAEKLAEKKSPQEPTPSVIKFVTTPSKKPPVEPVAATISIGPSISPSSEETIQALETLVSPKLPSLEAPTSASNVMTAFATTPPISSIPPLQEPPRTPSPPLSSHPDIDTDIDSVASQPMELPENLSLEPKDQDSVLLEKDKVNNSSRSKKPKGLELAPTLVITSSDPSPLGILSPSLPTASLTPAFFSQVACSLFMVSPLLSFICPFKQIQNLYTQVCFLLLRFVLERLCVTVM
Summary of the method: as §1

ETV2 = biological target: T10, ETV2 (Homo sapiens, UniProt O00321 1-342); details: protein: recombinant; tags: N-terminal GST; dsDNA, one strand shown
T10 sequence: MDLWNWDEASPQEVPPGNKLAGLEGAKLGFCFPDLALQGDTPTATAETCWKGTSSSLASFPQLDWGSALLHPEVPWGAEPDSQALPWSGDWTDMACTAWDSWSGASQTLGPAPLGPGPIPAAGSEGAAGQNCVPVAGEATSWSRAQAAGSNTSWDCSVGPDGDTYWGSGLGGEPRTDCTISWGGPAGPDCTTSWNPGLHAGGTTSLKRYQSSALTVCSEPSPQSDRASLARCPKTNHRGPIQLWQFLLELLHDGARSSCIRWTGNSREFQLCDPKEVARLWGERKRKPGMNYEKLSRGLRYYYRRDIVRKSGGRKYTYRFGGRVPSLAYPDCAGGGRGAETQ
Summary of the method: as §1

ELF3 = biological target: T11, ELF3 (Homo sapiens, UniProt P78545 1-371); details: protein: recombinant; tags: N-terminal GST; dsDNA, one strand shown
T11 sequence: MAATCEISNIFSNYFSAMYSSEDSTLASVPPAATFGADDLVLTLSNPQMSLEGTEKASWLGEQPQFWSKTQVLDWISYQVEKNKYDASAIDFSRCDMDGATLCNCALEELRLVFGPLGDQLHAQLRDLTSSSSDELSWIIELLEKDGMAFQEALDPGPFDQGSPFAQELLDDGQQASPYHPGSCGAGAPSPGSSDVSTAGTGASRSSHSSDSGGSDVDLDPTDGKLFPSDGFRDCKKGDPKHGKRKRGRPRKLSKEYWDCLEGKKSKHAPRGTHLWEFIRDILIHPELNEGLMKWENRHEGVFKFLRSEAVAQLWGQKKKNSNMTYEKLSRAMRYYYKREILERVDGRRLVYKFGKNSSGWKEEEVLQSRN
Summary of the method: as §1

CRX = CRX (Homo sapiens, UniProt O43186 1-299); details: protein: recombinant; tags: N-terminal GST; dsDNA, one strand shown
Sequence of CRX (O43186 whole entry): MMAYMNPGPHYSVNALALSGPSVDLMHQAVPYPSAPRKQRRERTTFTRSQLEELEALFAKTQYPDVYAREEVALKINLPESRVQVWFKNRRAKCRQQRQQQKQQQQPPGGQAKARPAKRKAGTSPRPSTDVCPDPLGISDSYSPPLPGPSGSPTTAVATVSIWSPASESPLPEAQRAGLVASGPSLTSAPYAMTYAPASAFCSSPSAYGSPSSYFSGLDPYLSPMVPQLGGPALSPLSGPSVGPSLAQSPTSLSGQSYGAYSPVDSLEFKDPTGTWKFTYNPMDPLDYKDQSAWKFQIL
Summary of the method: as §1

ETV1 = ETV1 (Homo sapiens, UniProt P50549 1-477); details: protein: recombinant; tags: N-terminal GST; dsDNA, one strand shown
Sequence of ETV1 (P50549 whole entry): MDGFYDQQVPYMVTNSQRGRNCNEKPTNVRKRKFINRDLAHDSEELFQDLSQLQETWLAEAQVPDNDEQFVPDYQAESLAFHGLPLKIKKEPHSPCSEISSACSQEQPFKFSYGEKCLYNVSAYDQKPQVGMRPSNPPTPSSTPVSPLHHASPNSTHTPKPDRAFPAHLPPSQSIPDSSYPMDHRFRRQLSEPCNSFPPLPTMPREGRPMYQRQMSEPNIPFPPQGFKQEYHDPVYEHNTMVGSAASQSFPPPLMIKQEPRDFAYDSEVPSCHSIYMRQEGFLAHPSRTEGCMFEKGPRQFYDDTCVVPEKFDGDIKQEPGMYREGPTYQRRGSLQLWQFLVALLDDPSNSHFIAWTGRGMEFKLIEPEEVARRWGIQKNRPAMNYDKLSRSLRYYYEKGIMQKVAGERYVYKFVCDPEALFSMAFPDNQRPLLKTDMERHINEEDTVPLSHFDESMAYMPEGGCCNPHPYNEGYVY
Summary of the method: as §1

AAGCCT was tested, and the binding signal (FLI1) was 1.21 fold enrichment (6-mer frequency, TF over GST control), the binding signal (ELK1) was 1.22 fold enrichment (6-mer frequency, TF over GST control) and the binding signal (GABPA) was 1.24 fold enrichment (6-mer frequency, TF over GST control). For the same sequence, the binding signal (ERG) was 1.21 fold enrichment (6-mer frequency, TF over GST control), the binding signal (ELF1) was 1.25 fold enrichment (6-mer frequency, TF over GST control) and the binding signal (EHF) was 1.16 fold enrichment (6-mer frequency, TF over GST control). For the same sequence, the binding signal (SPI1) was 1.14 fold enrichment (6-mer frequency, TF over GST control), the binding signal (SPIB) was 1.22 fold enrichment (6-mer frequency, TF over GST control) and the binding signal (ELK3) was 1.25 fold enrichment (6-mer frequency, TF over GST control). For the same sequence, the binding signal (FEV) was 1.2 fold enrichment (6-mer frequency, TF over GST control), the binding signal (ETV5) was 1.21 fold enrichment (6-mer frequency, TF over GST control) and the binding signal (HSF1) was 1.5 fold enrichment (6-mer frequency, TF over GST control). The binding signal (SPIC) was 1.26 fold enrichment (6-mer frequency, TF over GST control), the binding signal (ELF4) was 1.24 fold enrichment (6-mer frequency, TF over GST control) and the binding signal (ELK4) was 1.14 fold enrichment (6-mer frequency, TF over GST control). The binding signal (ETV2) was 1.19 fold enrichment (6-mer frequency, TF over GST control), the binding signal (ELF3) was 1.18 fold enrichment (6-mer frequency, TF over GST control) and the binding signal (CRX) was 1.97 fold enrichment (6-mer frequency, TF over GST control). For the same sequence, the binding signal (ETV1) was 1.18 fold enrichment (6-mer frequency, TF over GST control).
